The full list was thinned out, with hits kept by preference.
DT40 TDP1 CPT = DT40-hTDP1 cell growth loss with CPT | chicken DT40 Tdp1-/-;hTDP1 cells + 20 nM CPT, ATP luminescence, 48 h | AID 686979 | 12% of 420,000 active | Potency, µM (top dose mostly 46.2 µM), most hits filed as inhibitors; further: nearly all actives have a fitted effect of over 55% in size
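Chicken DT40 Tdp1-/- cells complemented with human TDP1, 400 cells/well, exposed to compounds plus 20 nM camptothecin for at least 48 h at 37 C; viability read as ATP content by CellTiter-Glo luminescence.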
HT1080 IDH1KD tx = kills HT-1080 cells with IDH1 knockdown | HT-1080 IDH1 knockdown viability, ATP luminescence, 48 h | Potency, µM (doses to about 46.1 µM), actives largely listed as cytotoxic | 2% of 360,000 active
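% activity derives from luminescence (CellTiter-Glo), normalised to DMSO and no-cell wells. HT-1080-IDH1KD cells, 750/well, had 48 h compound exposure at 37 °C.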
ALOX12 inh = ALOX12 (human) lipoxygenase inhibition. AID 1671190. 1.1% of 580,000 active. Potency, µM (series often up to 108 µM), usual class: inhibitors. purified 12hLO, xylenol orange hydroperoxide absorbance
Target sequence (P18054 whole entry, looked up): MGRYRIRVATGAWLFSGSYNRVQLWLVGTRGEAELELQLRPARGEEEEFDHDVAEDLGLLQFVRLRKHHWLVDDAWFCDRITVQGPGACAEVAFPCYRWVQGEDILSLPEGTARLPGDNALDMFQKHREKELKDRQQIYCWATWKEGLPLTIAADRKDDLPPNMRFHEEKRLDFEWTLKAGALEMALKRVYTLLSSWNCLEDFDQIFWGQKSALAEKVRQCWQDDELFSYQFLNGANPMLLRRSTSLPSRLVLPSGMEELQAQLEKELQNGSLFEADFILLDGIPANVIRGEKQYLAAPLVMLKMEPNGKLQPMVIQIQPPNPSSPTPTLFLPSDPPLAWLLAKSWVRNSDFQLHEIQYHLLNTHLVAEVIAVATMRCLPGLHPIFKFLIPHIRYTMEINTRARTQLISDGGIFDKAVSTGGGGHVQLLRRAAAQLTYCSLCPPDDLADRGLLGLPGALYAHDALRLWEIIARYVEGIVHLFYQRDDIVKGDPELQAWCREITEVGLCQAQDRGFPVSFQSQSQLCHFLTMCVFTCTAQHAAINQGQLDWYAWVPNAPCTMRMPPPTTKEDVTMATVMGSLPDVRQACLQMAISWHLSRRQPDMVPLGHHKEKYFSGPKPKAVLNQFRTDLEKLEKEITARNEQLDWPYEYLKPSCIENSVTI
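Purified human 12hLO at 150 nM in 25 mM Hepes, 0.01% Triton X-100, pH 7.0, preincubated 15 min at room temperature with compound. Reaction started with 40 uM arachidonic acid, 30 min at room temperature. Hydroperoxide measured by Fe-xylenol orange, 573/405 nm absorbance ratio.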
IL1B secr inh = inflammasome signaling inhibition, IL-1 beta readout. activity change, % at 57.5 µM. 4.7% of 360,000 active. THP-1 LPS/ATP IL-1B secretion, AlphaLISA, 16 h; hits give low values. AID 743279; in the data active means activity change below about -50%; inconclusive means mostly about -30% to -49%
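THP-1 cells pretreated 1 hr with compounds (up to 57.5 uM final), then stimulated with LPS (250 ng/mL final) plus ATP (1.25 mM final); secreted IL-1B measured by AlphaLISA after 16 hr, decreased signal indicating inhibition.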
TDP1 cell noCPT = qHTS for Inhibitors of human tyrosyl-DNA phosphodiesterase 1 (TDP1): qHTS in cells in absence of CPT; AID 686978, 2013; 15% of 420,000 active; Potency, µM (top dose mostly 46.2 µM), actives largely listed as inhibitors; DT40 Tdp1-/- hTDP1 cells, no CPT, ATP luminescence, 48 h; further: nearly all actives have a fitted effect of over 55% in size
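Luminescent ATP content (CellTiter-Glo) served as the growth readout. Knockout chicken DT40 cells expressing human TDP1 were exposed to compounds without camptothecin for a minimum 48 hr at 37 °C.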
HT1080NT lethal = kills 2HG-producing HT-1080-NT fibrosarcoma cells | AID 686970 | HT-1080-NT fibrosarcoma viability, CellTiter-Glo ATP luminescence, 48 h | 1.6% of 360,000 active | Potency, µM (series often up to 46.1 µM), actives largely listed as cytotoxic;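 further: NT is the 2HG producing partner of a matched IDH1 knockdown line; nearly all actives have a fitted effect of over 55% in size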
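A 48-hour cytotoxicity screen used HT-1080-NT cells plated 2 hours before compound delivery. ATP-based CellTiter-Glo luminescence measured viability, normalized to DMSO and no-cell controls.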
Hits are given with their value; n = inactive; u = inconclusive; x = not tested or not shown; [ ] = dose if it differs, or a comment. Unless noted, the call rests on the fitted dose curve; in most records, active means well fitted curve in the direction sought with a large enough effect; inconclusive means small, poorly fitted or top-dose-only effect, or another doubt; inactive means no such curve, though single readings can be large; an effect the other way counts as inactive or inconclusive.

SMILES	DT40 TDP1 CPT	HT1080 IDH1KD tx	ALOX12 inh	IL1B secr inh	TDP1 cell noCPT	HT1080NT lethal
CCn1ccc2c(OCC(=O)Nc3ccc(C(C)=O)cc3)cccc2c1=O	u	x	n	x	9.2µM	x
CC(OC(=O)CC12CC3CC(CC(Br)(C3)C1)C2)C(=O)Nc1ccc([N+](=O)[O-])cc1Cl (stereo not drawn)	x	x	n	x	x	x
Cc1ccc(C)n1-n1cnc2scc(-c3cccs3)c2c1=O	n	n	n	n	n	n
CC(C)[C@H](NC(=O)N1CCn2c1nc1ccccc12)C(=O)NCc1ccccc1Cl	u	n	n	n	u	n
CC(=O)/C=C/c1ccccc1Oc1c(F)c(F)nc(F)c1F	u	u	n	n	26µM	u
COC(=O)c1ccc(C23CC4(C2)[C@H](CN(C)[C@@H]4c2ccccc2)C3c2ccc(C(F)(F)F)cc2)cc1 (stereo partly drawn)	u	n	n	n	u	n
CSc1ccccc1NC(=O)C(Sc1ccccc1)c1ccccc1 (stereo not drawn)	x	x	n	x	x	x
COP(=O)(OC)c1nc(Cc2ccccc2)oc1NCc1ccc2c(c1)OCO2	x	x	n	x	x	x
CCN1C(=O)[C@H]2[C@@H](c3ccc(-c4ccc(Cl)c(Cl)c4)cc3)N[C@@](Cc3ccccc3)(C(=O)OC)[C@H]2C1=O	23.1µM	n	u	n	14.6µM	n
COc1ccc(/C=C/C(=O)Nc2ccc(-n3nncc3-c3ccccc3)cc2)cc1OC	20.6µM	n	n	n	8.2µM	n
Cc1cc(C)nc(-n2nc(C)c3c2N(Cc2ccccc2)C(=O)CC3c2ccc(Cl)cc2)n1 (stereo not drawn)	16µM	x	n	x	u	x
CC(=O)Nc1sc2c(c1C(N)=O)CCN(Cc1ccccc1)C2	n	n	n	n	n	n
CN(C)C(=O)c1cccc(-c2cnc3c(NC=O)cc(-c4ccccc4N(C)C)cn23)c1	23µM	u	u	n	16µM	n
COC(=O)[C@@]12C[C@@H](CC(=O)NCc3cccc4ccccc34)C(=O)N(Cc3ccccc3)C1=CCC(C)(C)C2	u	u	n	-61.2	u	u
CCCCCn1c(=O)c2ccccc2n2c(=S)[nH]nc12	n	n	44.7µM	n	u	n
C=C(C)Cn1c(-n2nc(C)cc2C)nc2c1c(=O)n(C)c(=O)n2C	x	x	n	x	x	x
CCCN1CCN(C(=O)c2cc(COc3ccc4ncccc4c3)on2)CC1	23µM	n	n	n	9.2µM	n
COc1ccc(CCC(=O)N2CCCC(c3nc(-c4ccccc4)no3)CCNC(=O)CC2)cc1 (stereo not drawn)	x	x	n	x	x	x
CC(C)=C1C2C=CC1C1C(=O)N(c3ccc4c(c3)OCO4)C(=O)C21 (stereo not drawn)	u	n	n	n	21µM	n
O=C(COC(=O)c1ccccc1)NC1CCCCCC1	n	n	n	n	n	n
O=C1N(c2ccccc2)c2ccccc2C12CCN([S+](=O)([O-])c1cccc(C(F)(F)F)c1)C2 (stereo not drawn)	x	x	n[6.33 µM]	x	x	x
C/C=C(/C)C(=O)O[C@@H]1c2cc3c(c(OC)c2-c2c(cc(OC)c(OC)c2OC)[C@@H](OC(C)=O)[C@@H](C)[C@H]1C)OCO3	18µM	n	x	n	16µM	n
Cc1cccc(OCCN(C)C(=O)c2n[nH]c(=O)c3ccccc23)c1	x	x	n	x	x	x
COc1cccc(CCc2nc(-c3nnn4c3COC(c3ccc(C)cc3)C4)no2)c1 (stereo not drawn)	x	x	n	x	x	x
COc1cc(CNCCN2CCOCC2)ccc1OCc1ccc(Cl)cc1	18µM	u	u	u	u	u
Cc1cccc(N2CCN(Cc3ccc(Br)o3)CC2)c1C	u	n	0.56µM	n	n	n

Screening data from PubChem BioAssay.
